Reference: the supplement of paper PMC11482750
± gives the standard deviation of the averaged measurements.

These targets were tested with O=C/C=C/c1ccccc1 [cinnamaldehyde] (assay: control-subtracted net OSN firing rate; higher = stronger neuronal activation). Settings: odorant dilution (vol/vol): 1/100.
Summary of the method: (§1)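 Single sensillum recordings from palp or antennal sensilla olfactory sensory neurons in 1–5-day-old fed female flies. These were D. melanogaster wild-type, mutant or at1 empty-neuron lines expressing Or42a homologs, or Scaptomyza species. Odorants at 1:100 vol/vol in mineral oil or dimethyl sulfoxide (20 μl on filter paper) were given as 1 s pulses into 16 ml/min filtered air. Spikes were counted over 0.5 s from 0.2 s after onset, background-subtracted, doubled and solvent-corrected. Values are replicate means.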

Target | control-subtracted net OSN firing rate
S. hsui pb1b-like | 6 ± 16 spikes/s
S. flava pb2a-like | 0 ± 6.2 spikes/s
S. flava pb1a-like | 16.7 ± 17 spikes/s
S. montana pb1a-like | 17 ± 9 spikes/s
Canton-S (D. melanogaster) pb3a | 0 ± 8.4 spikes/s
S. flava pb2b-like | -1.33 ± 7.1 spikes/s
S. flava pb1b-like | 1.33 ± 17 spikes/s
S. pallida pb1a-like | 19.3 ± 13 spikes/s
S. montana pb3a-like | -2.67 ± 16 spikes/s
Canton-S (D. melanogaster) pb1b | 2.67 ± 9.5 spikes/s
S. pallida pb3b-like | -6.67 ± 18 spikes/s
S. hsui pb1a-like | 12.7 ± 16 spikes/s
S. hsui pb3b-like | 2.67 ± 15 spikes/s
S. flava pb3a-like | -2 ± 10 spikes/s
Canton-S (D. melanogaster) pb1a | 7.11 ± 7.2 spikes/s
S. pallida pb1b-like | 4.67 ± 8.6 spikes/s
S. hsui pb2b-like | 11 ± 9.8 spikes/s
Canton-S (D. melanogaster) pb2a | 4.29 ± 8.4 spikes/s
S. hsui pb2a-like | 2.67 ± 8.2 spikes/s
Canton-S (D. melanogaster) pb2b | 5.14 ± 12 spikes/s
S. flava pb3b-like | 4.33 ± 16 spikes/s
S. pallida pb2b-like | 8.33 ± 7.4 spikes/s
S. montana pb2a-like | 13.7 ± 10 spikes/s
S. montana pb1b-like | 4 ± 5.4 spikes/s
Canton-S (D. melanogaster) pb3b | -1.67 ± 8.6 spikes/s
S. montana pb3b-like | -1.67 ± 8.2 spikes/s
S. montana pb2b-like | 6.67 ± 12 spikes/s
S. pallida pb2a-like | 6.67 ± 4.8 spikes/s
S. hsui pb3a-like | 6.33 ± 9.9 spikes/s
S. pallida pb3a-like | 1 ± 8.3 spikes/s

Each target was assayed with S=C=NCCc1ccccc1 [phenethyl isothiocyanate] in the same assay as above. Settings: odorant dilution (vol/vol): 1/100.
Summary of the method: as §1

Target | control-subtracted net OSN firing rate
S. hsui pb1b-like | -3 ± 7.1 spikes/s
S. flava pb2a-like | -0.667 ± 5.8 spikes/s
S. flava pb1a-like | -4 ± 3.8 spikes/s
S. montana pb1a-like | 4.67 ± 7.9 spikes/s
Canton-S (D. melanogaster) pb3a | 1.17 ± 5.8 spikes/s
S. flava pb2b-like | 4 ± 15 spikes/s
S. flava pb1b-like | 3 ± 8.8 spikes/s
S. pallida pb1a-like | 3 ± 4.3 spikes/s
S. montana pb3a-like | 2.33 ± 10 spikes/s
Canton-S (D. melanogaster) pb1b | -4.44 ± 6.8 spikes/s
S. pallida pb3b-like | -5.67 ± 15 spikes/s
S. hsui pb1a-like | 3.67 ± 8.9 spikes/s
S. hsui pb3b-like | -3 ± 5.8 spikes/s
S. flava pb3a-like | 3.33 ± 9.1 spikes/s
Canton-S (D. melanogaster) pb1a | 2 ± 9.3 spikes/s
S. pallida pb1b-like | -11 ± 11 spikes/s
S. hsui pb2b-like | -0.333 ± 6 spikes/s
Canton-S (D. melanogaster) pb2a | 0 ± 5 spikes/s
S. hsui pb2a-like | 0.333 ± 5 spikes/s
Canton-S (D. melanogaster) pb2b | -1.14 ± 8.4 spikes/s
S. flava pb3b-like | 1.33 ± 4.3 spikes/s
S. pallida pb2b-like | 4.33 ± 5.8 spikes/s
S. montana pb2a-like | 2.67 ± 4.3 spikes/s
S. montana pb1b-like | 3.67 ± 2.9 spikes/s
Canton-S (D. melanogaster) pb3b | 0 ± 11 spikes/s
S. montana pb3b-like | -2.33 ± 8.7 spikes/s
S. montana pb2b-like | -4.33 ± 4.8 spikes/s
S. pallida pb2a-like | 3.67 ± 4.6 spikes/s
S. hsui pb3a-like | -4.67 ± 13 spikes/s
S. pallida pb3a-like | -4.33 ± 8.1 spikes/s
